Source: PubChem BioAssay (NCATS)
Records with an inconclusive call do not appear. A call without a number means that no potency is given here. Unmarked numbers belong to inactive results. Active and inactive are the calls of the source. Unless noted, the call rests on the fitted dose curve; in most records, active means well fitted curve in the direction sought with a large enough effect; inconclusive means small, poorly fitted or top-dose-only effect, or another doubt; inactive means no such curve, though single readings can be large; an effect the other way counts as inactive or inconclusive.

Assays:
[1] = molecular target: Luciferin 4-monooxygenase (Photinus pyralis) (UniProt P08659); assay: Biochemical firefly luciferase enzyme assay for NPC (AID 624030);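 further: purified P. pyralis luciferase at 10 nM with luciferin and ATP substrate; nearly all actives have a fitted effect of over 70% in size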
Summary of the method: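 Counter-screen for direct inhibition of the luciferase enzyme by approved-drug library compounds, run at 10 nM enzyme in 50 mM Tris acetate (final). Luminescence was read within 5 min of enzyme-buffer addition and normalized to PTC124 versus DMSO (0%).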

[2] = S16 Schwann cell PMP22 intronic element firefly luciferase assay (AID 624032); further: nearly all actives have a fitted effect of over 30% in size; further: potency means the concentration at half of the fitted maximal effect
Summary of the method: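 Rat S16 Schwann cells stably carrying a PMP22 intronic element-driven Fluc reporter were seeded overnight, then exposed to compounds for 24 h at 37 °C. Luminescence was normalized to PTC124 (positive control) and DMSO (0% activity).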

[3] = S16 Schwann cell PMP22 intronic element beta-lactamase assay (AID 624044; calls by dose curve; further: nearly all actives have a fitted effect of over 15% in size; further: potency means the concentration at half of the fitted maximal effect); conditions: S16 rat Schwann cells, PMP22 element beta-lactamase FRET, 24 h; ratio activity, negative = inhibition: at 38.3 µM (top of the series) unless noted
Summary of the method: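 Beta-lactamase reporter under a PMP22 intronic regulatory element in stable S16 rat Schwann cells; 24 h compound exposure. 460 nm blue signal normalized between DMSO (0%) and potassium clavulanate, with 535 nm FRET tracking viability; curves classed by r2 and response.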

[4] = S16 Schwann cell viability assay (CellTiter-Glo assay) (AID 624031); further: nearly all actives have a fitted effect of over 70% in size; further: potency means the concentration at half of the fitted maximal effect
Summary of the method: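 Parental S16 cells, 24 h compound, 37 °C. ATP-luminescence viability; DMSO = 0% activity, empty wells as reference; curves classified by fit quality and efficacy.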

Chain of Luciferin 4-monooxygenase (Photinus pyralis) (P08659 whole entry, looked up): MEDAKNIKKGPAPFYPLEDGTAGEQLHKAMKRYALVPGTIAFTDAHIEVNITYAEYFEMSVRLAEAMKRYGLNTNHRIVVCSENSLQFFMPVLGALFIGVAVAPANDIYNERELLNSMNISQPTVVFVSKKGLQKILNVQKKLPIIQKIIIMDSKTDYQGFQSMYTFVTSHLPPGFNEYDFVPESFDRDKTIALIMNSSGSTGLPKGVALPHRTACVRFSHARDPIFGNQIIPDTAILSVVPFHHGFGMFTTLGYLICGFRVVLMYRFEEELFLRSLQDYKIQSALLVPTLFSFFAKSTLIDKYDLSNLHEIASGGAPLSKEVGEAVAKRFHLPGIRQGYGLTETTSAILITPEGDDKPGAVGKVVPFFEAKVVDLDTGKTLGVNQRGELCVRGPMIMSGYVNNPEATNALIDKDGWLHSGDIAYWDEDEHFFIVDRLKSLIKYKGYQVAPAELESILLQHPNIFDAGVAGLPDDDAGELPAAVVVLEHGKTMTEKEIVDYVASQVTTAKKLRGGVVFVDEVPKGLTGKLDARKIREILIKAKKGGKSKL

SMILES	Potency [1]	Potency [2]	ratio activity, negative = inhibition [3]	Potency [4]	Potency [3]
CN(C)CCC=C1c2ccccc2C(C)(C)c2ccccc21	inactive	inactive	-0.444%		
CNC(=O)C[C@@H](N)C(=O)N[C@@H](C(=O)N[C@@H]1C(=O)N2[C@@H]1SC(C)(C)[C@@H]2C(=O)O)c1ccc(O)cc1	inactive	inactive	-2.79%	inactive	
NCC(O)CC(=O)O (configuration not stated)	inactive	inactive	4.25%	inactive	
CC/C=C\C/C=C\C/C=C\C/C=C\C/C=C\C/C=C\CCC(=O)O	inactive	inactive	0.57%		
CCCCCCCCCCCCCCCCOCCOCCOCCOCCOCCOCCOCCOCCOCCOCCOCCOCCOCCOCCOCCOCCOCCOCCOCCOCCO	inactive	22.8 µM (active)		28.7 µM (active)	19.9 µM (active)
CCN(CC)CCC(=O)N1c2ccccc2Sc2ccc(C(F)(F)F)cc21	inactive	14.4 µM (active)	-1.58%	inactive	
C=C1C(CCl)(CCl)C2(Cl)C(Cl)C(Cl)C1(Cl)C2(Cl)Cl (configuration not stated)	inactive		-26.3%		
Cc1ncc(C[n+]2csc(CCOP(=O)(O)OP(=O)(O)O)c2C)c(N)n1	inactive	inactive	-0.395%	inactive	
CN(C)CCOc1ccc(/C(=C(/CCCl)c2ccccc2)c2ccccc2)cc1	inactive		-1.5%		
Cc1cc(C)c(NC(=O)C[C@H](CC(=O)O)c2cccc3ccccc23)c(C(=O)N2CCC3(CCCC3)CC2)c1	inactive	inactive			
